From PubChem
Rows were chosen to be rich in hits. Some 6.2% of all compounds tested hit in one or more screens of this group.
KB-3-1 cytotox = kills parental KB-3-1 adenocarcinoma cells. Potency, µM (highest dose often 46.1 µM), most hits filed as cytotoxic. KB-3-1 viability, CellTiter-Glo ATP luminescence, 72 h. AID 1347075. hit rate 1.4% among 400,000; also: nearly all actives have a fitted effect of over 60% in size
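KB-3-1 parental drug-naive adenocarcinoma cells in DMEM/10% FBS, incubated 72 h at 37 C with pin-transferred compounds across a concentration series. Viability by CellTiter-Glo luminescence; concentration-response curves fitted after normalization.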
S2 tox = cell viability loss in ATXN counter-screen. S2 cells (HEK-293 line with an ATXN2-luciferase reporter) viability, CellTiter-Fluor protease fluorescence, 24 h. Potency, µM (top dose mostly 56.7 µM), most hits filed as cytotoxic. hit rate 0.49% among 400,000. AID 651635; also: nearly all actives have a fitted effect of over 40% in size
HT1080 IDH1KD tx = toxicity to HT-1080 IDH1 knockdown cells (counter line). HT-1080 IDH1 knockdown viability, ATP luminescence, 48 h. Potency, µM (series often up to 46.1 µM), most hits filed as cytotoxic. hit rate 2% among 360,000. AID 686971
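% activity derives from luminescence (CellTiter-Glo), normalised to DMSO and no-cell wells. HT-1080-IDH1KD cells, 750/well, had 48 h compound exposure at 37 °C.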
KB-V1 cytotox = KB-V1 MDR subline cytotoxicity; KB-V1 MDR cells viability, CellTiter-Glo, 72 h; Potency, µM (series often up to 46.1 µM), most hits filed as cytotoxic; hit rate 3.4% among 400,000; also: nearly all actives have a fitted effect of over 60% in size
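Drug-selected KB-V1 cells, grown in DMEM lacking phenol red with 10% FBS, receive compound titrations; after three days at 37 degrees C, surviving cell ATP is quantified by CellTiter-Glo luminescence and responses normalized and curve-fitted.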
HT1080NT lethal = kills 2HG-producing HT-1080-NT fibrosarcoma cells; HT-1080-NT fibrosarcoma viability, CellTiter-Glo ATP luminescence, 48 h; Potency, µM (highest dose often 46.1 µM), most hits filed as cytotoxic; hit rate 1.6% among 360,000; AID 686970;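 also: NT is the 2HG producing partner of a matched IDH1 knockdown line; nearly all actives have a fitted effect of over 55% in size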
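HT-1080-NT; 750 cells/well; 5% FBS RPMI; 48 h compound, 37 degrees C; CellTiter-Glo luminescence; curve fitting and curve-class assignment.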
ATXN2 expr inh = inhibitors of ATXN2 expression. HEK-293 ATXN2-luciferase reporter, luminescence, 24 h. Potency, µM (top dose mostly 57 µM), most hits filed as inhibitors. hit rate 0.72% among 360,000. AID 1745845; also: nearly all actives have a fitted effect of over 55% in size
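ATXN2-luciferase reporter cells (luciferase flanked by upstream and downstream ATXN2 gene portions) were treated 24 h at 37 °C with compounds at up to 57 uM. SteadyGlo luminescence gave expression; GF-AFC fluorescence gave viability.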
Hits are given with their value; n = inactive; u = inconclusive; x = no result shown; ! = a repeat was not active; [ ] = remark or other dose. Calls follow the shape of the dose curve; as a rule, active = well fitted curve in the direction sought with a large enough effect; inconclusive = small, poorly fitted or top-dose-only effect, or another doubt; inactive = no such curve, though single readings can be large; an effect the other way counts as inactive or inconclusive.

SMILES	KB-3-1 cytotox	S2 tox	HT1080 IDH1KD tx	KB-V1 cytotox	HT1080NT lethal	ATXN2 expr inh
COc1ccc(-c2nc(C(N)=O)c3[nH]c(=O)n(-c4cccc(Cl)c4)c3n2)cc1OC	u	u	16.4µM	7.31µM	u	u
COc1cc(OC)cc(-c2nnc(SCC(=O)N3CCCc4ccccc43)o2)c1	n	n	n	n	n	n
Cc1cccc(-n2nnc(C(=O)NCc3ccc4c(c3)OCO4)c2N)c1	n	n	n	u	n	n
CC(C)CC(=O)Nc1nc2nc(-c3ccccc3)cc(=O)n2[nH]1	n	n	x	u	x	n
Cc1cccn2c(=O)cc(COc3ccc(NC(=O)COc4ccc(F)cc4)cc3)nc12	n	x	x	n	x	x
COc1ccc(N2CCN(C(=O)c3ccc(-n4nc(C)cc4C)cc3)CC2)cc1	n	n	n	16µM	n	n
CC(=NNc1nc2ccccc2o1)c1ncccn1	1.8µM	u	1.2µM	u	u	u
COc1cc(OC)cc(-c2c(C#Cc3ccsc3)c3cc(-c4ccccc4OC)ccc3n2C)c1	n	n	n	n	n	n
O=[N+]([O-])c1ccc(S(=O)(=O)c2cccc(C(F)(F)F)c2)nc1	u	15.8µM	7.31µM	u	10.3µM	u
Cc1ccc(/C=C(\C#N)c2nn(-c3ccccc3)c(N)c2C#N)cc1	n	n	n	20.6µM	n	n
CC12CCC(=O)C=C1CCC1C2C(O)CC2(C)C(c3csc(N)n3)CCC12 (centres undefined)	n	n	u	u	6.5µM	u
Cc1c2cnccc2c(C)c2c1oc1ccccc12	u	n	n	12µM	n	n
Cc1ccc(OCC(=O)NNc2c3ccccc3nc3ccccc23)cc1	n	u	n	18µM	n	u
CCOc1ccc(-c2cc(C(=O)NCc3ccc(OC)cc3)c3c(-c4ccc(F)cc4)[nH]nc3n2)cc1	n	n	x	u	x	n
Cc1cnc(-n2ncc(C(=O)NCCc3ccccn3)c2C)nc1-c1ccc(F)cc1	x	n	x	x	x	x
O=C(CCCOc1ccc(Cl)cc1Cl)N/N=C/c1ccccc1	n	n	n	u	n	n
CN(C)CC(O)COC(c1ccc(Cl)cc1)c1ccc(Cl)cc1 (centres undefined)	n	u	u	n	20.6µM	u
CCOC(=O)C1(Cc2ccc(Cl)cc2)CCN(Cc2cnc(N)nc2)CC1	n	n	n	n	n	n
Cc1ccc2nc(C3CCCN3Cc3nc(CCC(C)C)no3)[nH]c2c1 (centres undefined)	n	n	n	6.5µM	n	n
Cc1ccsc1/C=N/Nc1nc(=O)[nH]nc1C	u	n	20.6µM	u	23.1µM	u
Cc1cccc(Cn2c(Sc3nc(C)cs3)nc3c2c(=O)[nH]c(=O)n3C)c1	n	u	n	4.1µM	n	n
CCOc1ccc(CNC(=O)c2cc3oc4ccccc4c3n2C)cc1	u	n	n	u	n	n
CCN1CCC(N(Cc2ccc3c(c2)OCO3)C(=O)Nc2ccccc2OC)CC1	n	n	x	n	x	n
Cc1cc(C)c(NC(=O)CSc2ncc(S(=O)(=O)c3ccc(C(C)(C)C)cc3)c(=O)[nH]2)c(C)c1	n	n	x	n	x	n
CCOc1ccc2nc(NC(=O)CS(=O)(=O)c3ccc(Cl)cc3)sc2c1	u	x	x	n	x	x
SMILES	KB-3-1 cytotox	S2 tox	HT1080 IDH1KD tx	KB-V1 cytotox	HT1080NT lethal	ATXN2 expr inh
COc1cc2c(c(OC)c1OC)-c1ccc(SC)c(=O)cc1C(NC(=O)C(F)(F)F)CC2 (centres undefined)	0.0517µM	n	0.0065µM	0.13µM	0.0092µM	n
COCCN(Cc1ccccc1)C(=O)c1ccc2c(=O)n3c(nc2c1)CCC3	n	n	n	n	n	n
Cc1ccc(NC(=O)Cn2c(=O)c3cc(Cl)ccc3n3nncc23)cc1	n	n	x	u	x	n
Cc1ccc(-c2nc(N3CCOCC3)sc2C(=O)N2CCOCC2)cc1	n	n	n	n	n	n
CC(=O)c1cccc(NC(=O)c2cc3sc(Cl)cc3n2C)c1	n	u	x	n	x	n
CCOC(=O)N1CCc2cc(OC)c(OC)c3c2c1cc1cc(OC)c(OC)cc13	4.11µM	u	16.4µM	2.31µM	u	n
CCOC(=O)COc1cccc2c(=O)n(CC(N)=O)ccc12	n	n	n	n	n	n
O=C(Nc1ccccc1)N1CCN(Cc2ccc(Cl)cc2)CC1	n	u	n	n	n	x
Oc1c(I)cc(Cl)c2cccnc12	n	u	12µM	u	u	32µM!
Cc1c(C(=O)OCC2CCCCC2)[nH]c2c1C(=O)CC(c1ccccc1Cl)C2 (centres undefined)	n	n	x	u	x	n
O=C(c1cccn1-c1nnc(N2CCCCC2)s1)N1CCN(c2ccc(Cl)cc2)CC1	n	x	x	n	x	x
Nc1cccc[n+]1C(c1ccnc2ccccc12)[n+]1ccccc1N	n	x	x	n	x	x
Nc1cc(N)cc(Cc2ccccc2)c1	n	n	n	n	n	n
O=C(COc1ccccc1C(=O)Nc1ccccc1)Nc1cccc([N+](=O)[O-])c1	u	x	x	n	x	x
CCN(C(=O)c1c(O)c2c(Cl)cccc2n(C)c1=O)c1ccccc1	x	x	x	x	x	n
Cn1cccc1/C=C1\SC(=Nc2cccc(O)c2)NC1=O	u	15.8µM	14.6µM	n	u	x
CC1=C(C(=O)OCc2ccc3c(c2)OCO3)C(c2ccccc2)NC(=O)N1 (centres undefined)	23.1µM	n	u	11.6µM	u	u
COc1ccc(SC[C@H](C)CN2CC[C@H](C)CCC2=O)cc1	18.4µM!	u	n	8.2µM!	n	u
O=C(NCC(c1cccs1)N1CCOCC1)c1cc([N+](=O)[O-])cc([N+](=O)[O-])c1 (centres undefined)	n	n	n	23µM	n	n
O=C1c2ccccc2C(=O)C1c1ccc2ccccc2n1	n	n	u	2.6µM!	u	u
Cc1ccc(NS(=O)(=O)c2ccc(OCC(=O)Nc3cccc([N+](=O)[O-])c3)c(C)c2)cc1	n	u	13µM	n	u	u
COc1ccc(NC(=O)CSc2nc(=O)n(CCN3CCOCC3)c3c2CCCC3)c(OC)c1	n	n	n	8.2µM	n	n
CCOc1ccccc1NC(=O)C(OC(=O)c1ccc(O)cc1)c1ccccc1 (centres undefined)	u	n	23.1µM	14.6µM	u	n
COc1ccc(CCNC(=O)c2cc(-c3ccccn3)nc3c(Cl)cccc23)cc1OC	u	n	n	n	n	x
CCCCNC(=O)c1nn(-c2ccc(C)cc2)c(=O)c2c1c1ccccc1n2C	n	n	x	n	x	n
SMILES	KB-3-1 cytotox	S2 tox	HT1080 IDH1KD tx	KB-V1 cytotox	HT1080NT lethal	ATXN2 expr inh
Cn1nc(C(=O)NC2CCCCC2)c2ccccc2c1=O	n	n	n	16µM	n	n
Cc1cc(NC(=O)NC(=O)c2ccccc2NC(=O)C(C)N)ccc1Oc1ncc(Br)cn1 (centres undefined)	0.231µM	u	0.092µM	0.731µM	u	n
Cc1ccc(NC(=O)c2nnn(CC(=O)Nc3ccc4c(c3)OCO4)c2N)cc1C	n	n	n	n	n	x
Cc1cc(N2CCN(C)CC2)nc2ccc(NC(=S)NCCCN3CCc4ccccc4C3)cc12	n	18µM	16µM	n	18µM	32µM
O=C(O)c1ccc(O)c2ncc(N3CCOCC3)cc12	x	x	x	x	x	n
O=S(=O)(Nc1cc(F)ccc1F)c1ccc2[nH]c3c(c2c1)CCCCC3	n	u	x	n	x	u
CN=C1SC(CC(=O)Nc2sc(C)c(C)c2C(=O)OC)C(=O)N1C (centres undefined)	n	n	n	u	n	n
Cc1ccc(S(=O)(=O)N2CCCCC2)cc1C(=O)NCCc1ccccc1	n	n	n	u	n	n
CCOC(=O)[C@H]1O[C@H]1C(=O)N[C@@H](CC(C)C)C(=O)NCCC(C)C	x	x	x	x	x	n
